This passage reports inhibition results from ChEMBL document CHEMBL1961873, “Compounds: GSK PKIS; Assays: Nanosyn kinase panel” (2012).

Assay [1] deals with Tyrosine-protein kinase Fyn (Homo sapiens) (UniProt P06241). The note with it: at 1 µM.
The target of assay [2] is Tyrosine-protein kinase HCK (Homo sapiens) (UniProt P08631). The note with it: at 0.1 µM.
For assay [3] the target is unchanged. To be noted: at 1 µM.
The target in assay [4] is Insulin-like growth factor 1 receptor (Homo sapiens) (UniProt P08069). The note with it: at 0.1 µM.
Assay [5] has the same target. The note with it: at 1 µM.
Assay [6] addresses Insulin receptor (Homo sapiens) (UniProt P06213). To be noted: at 0.1 µM.
For assay [7] the target is unchanged. The note with it: at 1 µM.
For assay [8], the target named is Insulin receptor-related protein (Homo sapiens) (UniProt P14616). The note with it: at 0.1 µM.
Assay [9] has the same target. To be noted: at 1 µM.
For assay [10], the target named is T1, Tyrosine-protein kinase ITK/TSK (Homo sapiens) (UniProt Q08881).
T1 sequence (whole entry): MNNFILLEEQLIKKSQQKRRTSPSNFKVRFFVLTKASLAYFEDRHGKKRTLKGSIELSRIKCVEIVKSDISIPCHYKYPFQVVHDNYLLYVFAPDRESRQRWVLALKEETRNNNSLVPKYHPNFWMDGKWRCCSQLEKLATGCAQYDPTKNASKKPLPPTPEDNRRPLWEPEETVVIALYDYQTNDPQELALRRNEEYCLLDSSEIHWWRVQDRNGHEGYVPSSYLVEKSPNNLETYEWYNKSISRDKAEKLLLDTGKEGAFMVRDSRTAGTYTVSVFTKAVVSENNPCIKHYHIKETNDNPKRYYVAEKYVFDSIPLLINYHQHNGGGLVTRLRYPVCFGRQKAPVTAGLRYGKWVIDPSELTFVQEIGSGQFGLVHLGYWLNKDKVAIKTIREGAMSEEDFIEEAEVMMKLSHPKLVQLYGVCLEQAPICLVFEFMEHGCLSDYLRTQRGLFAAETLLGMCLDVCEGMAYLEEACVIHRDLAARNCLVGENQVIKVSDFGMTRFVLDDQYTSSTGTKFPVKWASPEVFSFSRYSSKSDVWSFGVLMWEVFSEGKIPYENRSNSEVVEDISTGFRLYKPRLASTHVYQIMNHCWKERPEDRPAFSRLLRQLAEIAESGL
The note with it: at 0.1 µM.

Assay [11] addresses T1, Tyrosine-protein kinase ITK/TSK (Homo sapiens). To be noted: at 1 µM.
The target of assay [12] is Tyrosine-protein kinase JAK1 (Homo sapiens) (UniProt P23458). To be noted: at 0.1 µM.
Assay [13] has the same target. To be noted: at 1 µM.
Assay [14] deals with Tyrosine-protein kinase JAK2 (Homo sapiens) (UniProt O60674). To be noted: at 0.1 µM.
For assay [15] the target is unchanged. The note with it: at 1 µM.
Assay [16] deals with T2, Tyrosine-protein kinase JAK3 (Homo sapiens) (UniProt P52333).
T2 sequence (whole entry): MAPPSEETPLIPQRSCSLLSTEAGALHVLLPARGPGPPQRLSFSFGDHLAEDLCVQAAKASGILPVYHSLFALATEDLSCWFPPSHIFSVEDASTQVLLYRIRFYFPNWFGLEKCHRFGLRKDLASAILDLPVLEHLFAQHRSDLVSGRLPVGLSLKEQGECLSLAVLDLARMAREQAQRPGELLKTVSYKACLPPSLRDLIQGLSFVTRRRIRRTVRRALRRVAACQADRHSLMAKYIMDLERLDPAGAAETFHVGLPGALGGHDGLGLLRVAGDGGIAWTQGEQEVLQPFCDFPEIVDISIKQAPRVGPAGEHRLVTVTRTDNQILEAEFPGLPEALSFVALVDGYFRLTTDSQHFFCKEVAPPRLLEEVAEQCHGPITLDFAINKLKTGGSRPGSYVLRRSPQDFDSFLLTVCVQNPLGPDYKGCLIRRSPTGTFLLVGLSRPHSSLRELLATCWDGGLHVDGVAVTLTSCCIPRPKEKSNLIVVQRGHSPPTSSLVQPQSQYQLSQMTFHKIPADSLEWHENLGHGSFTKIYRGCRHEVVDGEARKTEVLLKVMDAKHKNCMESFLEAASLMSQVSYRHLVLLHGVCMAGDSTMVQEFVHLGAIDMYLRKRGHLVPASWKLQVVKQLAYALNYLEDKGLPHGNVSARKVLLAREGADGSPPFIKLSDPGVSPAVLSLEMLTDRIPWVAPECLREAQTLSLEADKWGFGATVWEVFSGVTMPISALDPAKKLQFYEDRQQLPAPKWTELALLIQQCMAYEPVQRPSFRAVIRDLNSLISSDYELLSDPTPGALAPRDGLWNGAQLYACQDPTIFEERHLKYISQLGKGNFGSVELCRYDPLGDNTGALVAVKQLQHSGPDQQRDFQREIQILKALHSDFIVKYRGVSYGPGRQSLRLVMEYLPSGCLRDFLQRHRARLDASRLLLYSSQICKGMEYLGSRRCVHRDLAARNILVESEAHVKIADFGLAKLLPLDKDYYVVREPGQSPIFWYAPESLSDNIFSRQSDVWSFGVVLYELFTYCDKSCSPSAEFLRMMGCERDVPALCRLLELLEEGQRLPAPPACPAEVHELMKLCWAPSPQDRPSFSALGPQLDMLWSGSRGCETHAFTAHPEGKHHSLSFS
The note with it: at 0.1 µM.

In assay [17] the target is T2, Tyrosine-protein kinase JAK3 (Homo sapiens). The note with it: at 1 µM.
The target in assay [18] is Vascular endothelial growth factor receptor 2 (Homo sapiens) (UniProt P35968). The note with it: at 0.1 µM.
Assay [19] shares this target. The note with it: at 1 µM.
In assay [20] the target is Mast/stem cell growth factor receptor Kit (Homo sapiens) (UniProt P10721). The note with it: at 0.1 µM.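 Note: values are mean inhibition of KIT, from the GSK PKIS dataset.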

Chain of Tyrosine-protein kinase JAK1 (Homo sapiens) (P23458 whole entry): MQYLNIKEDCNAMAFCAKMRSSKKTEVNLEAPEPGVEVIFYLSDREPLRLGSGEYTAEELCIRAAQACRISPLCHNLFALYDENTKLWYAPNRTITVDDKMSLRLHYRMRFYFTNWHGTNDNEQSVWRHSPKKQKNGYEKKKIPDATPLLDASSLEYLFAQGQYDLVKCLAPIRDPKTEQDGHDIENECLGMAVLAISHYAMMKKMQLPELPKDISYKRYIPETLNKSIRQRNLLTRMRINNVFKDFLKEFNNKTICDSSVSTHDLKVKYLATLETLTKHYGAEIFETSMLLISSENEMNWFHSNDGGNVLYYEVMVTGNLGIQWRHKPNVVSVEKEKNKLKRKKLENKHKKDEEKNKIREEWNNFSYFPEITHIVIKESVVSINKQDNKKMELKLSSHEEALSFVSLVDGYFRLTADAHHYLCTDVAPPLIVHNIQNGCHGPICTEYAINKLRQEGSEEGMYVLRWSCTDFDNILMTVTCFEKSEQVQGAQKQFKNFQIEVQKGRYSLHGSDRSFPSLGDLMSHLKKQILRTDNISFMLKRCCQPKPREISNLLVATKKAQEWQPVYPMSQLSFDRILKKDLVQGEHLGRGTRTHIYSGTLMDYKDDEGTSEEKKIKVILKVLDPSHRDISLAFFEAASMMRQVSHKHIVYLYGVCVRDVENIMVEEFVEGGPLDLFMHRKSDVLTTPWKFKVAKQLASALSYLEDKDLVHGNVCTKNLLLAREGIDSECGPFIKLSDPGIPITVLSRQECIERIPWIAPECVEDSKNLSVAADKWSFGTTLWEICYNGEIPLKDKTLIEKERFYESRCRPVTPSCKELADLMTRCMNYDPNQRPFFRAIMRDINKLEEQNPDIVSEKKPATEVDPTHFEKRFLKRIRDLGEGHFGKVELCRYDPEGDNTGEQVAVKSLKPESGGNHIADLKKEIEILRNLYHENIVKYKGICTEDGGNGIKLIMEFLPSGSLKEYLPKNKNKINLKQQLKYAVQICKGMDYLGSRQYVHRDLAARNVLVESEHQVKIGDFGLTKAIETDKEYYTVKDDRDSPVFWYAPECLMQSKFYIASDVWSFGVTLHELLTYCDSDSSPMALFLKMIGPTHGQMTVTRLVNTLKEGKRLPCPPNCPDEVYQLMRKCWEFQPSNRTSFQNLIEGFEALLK
Chain of Tyrosine-protein kinase HCK (Homo sapiens) (P08631 2-526 limits assumed): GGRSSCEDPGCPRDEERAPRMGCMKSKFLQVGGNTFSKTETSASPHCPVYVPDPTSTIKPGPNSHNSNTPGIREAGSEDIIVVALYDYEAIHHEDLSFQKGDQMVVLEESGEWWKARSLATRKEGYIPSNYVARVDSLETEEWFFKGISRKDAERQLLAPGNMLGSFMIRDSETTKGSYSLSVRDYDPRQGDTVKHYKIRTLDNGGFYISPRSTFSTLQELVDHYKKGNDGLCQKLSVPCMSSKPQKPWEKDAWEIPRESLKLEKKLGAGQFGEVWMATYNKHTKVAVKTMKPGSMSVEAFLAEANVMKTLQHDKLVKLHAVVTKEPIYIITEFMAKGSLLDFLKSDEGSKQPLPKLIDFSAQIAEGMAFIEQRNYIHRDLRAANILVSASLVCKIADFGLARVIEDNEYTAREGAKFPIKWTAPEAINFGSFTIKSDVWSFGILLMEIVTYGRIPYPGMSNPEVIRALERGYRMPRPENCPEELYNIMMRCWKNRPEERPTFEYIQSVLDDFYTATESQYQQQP
Chain of Vascular endothelial growth factor receptor 2 (Homo sapiens) (P35968 whole entry): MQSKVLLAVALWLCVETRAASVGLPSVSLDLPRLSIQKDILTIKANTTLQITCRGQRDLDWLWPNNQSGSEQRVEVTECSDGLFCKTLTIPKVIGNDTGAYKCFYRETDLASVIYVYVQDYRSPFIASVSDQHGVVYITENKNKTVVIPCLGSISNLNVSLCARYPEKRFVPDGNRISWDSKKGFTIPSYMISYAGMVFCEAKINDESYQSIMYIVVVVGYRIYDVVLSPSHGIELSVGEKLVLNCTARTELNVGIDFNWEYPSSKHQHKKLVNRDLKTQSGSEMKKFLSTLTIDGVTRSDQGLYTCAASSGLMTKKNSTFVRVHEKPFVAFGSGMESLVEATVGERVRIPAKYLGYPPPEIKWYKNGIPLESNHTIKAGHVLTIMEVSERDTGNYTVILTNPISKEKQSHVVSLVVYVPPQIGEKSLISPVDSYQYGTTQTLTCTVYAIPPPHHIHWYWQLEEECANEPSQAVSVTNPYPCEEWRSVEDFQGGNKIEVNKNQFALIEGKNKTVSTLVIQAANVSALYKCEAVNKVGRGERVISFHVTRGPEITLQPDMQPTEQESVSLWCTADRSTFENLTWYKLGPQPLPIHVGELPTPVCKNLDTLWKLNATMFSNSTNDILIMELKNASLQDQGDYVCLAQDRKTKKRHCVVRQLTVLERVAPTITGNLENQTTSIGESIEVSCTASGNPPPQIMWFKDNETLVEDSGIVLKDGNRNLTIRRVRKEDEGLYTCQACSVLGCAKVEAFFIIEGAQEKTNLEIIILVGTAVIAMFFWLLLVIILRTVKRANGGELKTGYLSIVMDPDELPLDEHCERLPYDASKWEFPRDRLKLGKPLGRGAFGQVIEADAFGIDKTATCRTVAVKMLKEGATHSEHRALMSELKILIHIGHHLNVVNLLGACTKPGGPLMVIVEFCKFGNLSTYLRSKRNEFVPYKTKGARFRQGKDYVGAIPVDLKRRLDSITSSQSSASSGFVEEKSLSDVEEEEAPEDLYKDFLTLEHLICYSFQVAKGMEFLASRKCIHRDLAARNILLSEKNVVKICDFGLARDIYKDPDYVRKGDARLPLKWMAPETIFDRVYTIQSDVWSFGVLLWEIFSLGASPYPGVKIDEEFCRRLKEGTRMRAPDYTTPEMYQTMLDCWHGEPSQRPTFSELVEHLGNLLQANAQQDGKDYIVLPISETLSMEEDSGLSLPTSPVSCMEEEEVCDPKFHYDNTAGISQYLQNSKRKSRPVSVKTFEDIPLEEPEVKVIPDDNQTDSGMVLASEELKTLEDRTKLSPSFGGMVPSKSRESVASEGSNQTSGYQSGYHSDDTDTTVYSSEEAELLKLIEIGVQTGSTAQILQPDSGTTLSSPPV
Chain of Insulin receptor (Homo sapiens) (P06213 28-758 limits assumed): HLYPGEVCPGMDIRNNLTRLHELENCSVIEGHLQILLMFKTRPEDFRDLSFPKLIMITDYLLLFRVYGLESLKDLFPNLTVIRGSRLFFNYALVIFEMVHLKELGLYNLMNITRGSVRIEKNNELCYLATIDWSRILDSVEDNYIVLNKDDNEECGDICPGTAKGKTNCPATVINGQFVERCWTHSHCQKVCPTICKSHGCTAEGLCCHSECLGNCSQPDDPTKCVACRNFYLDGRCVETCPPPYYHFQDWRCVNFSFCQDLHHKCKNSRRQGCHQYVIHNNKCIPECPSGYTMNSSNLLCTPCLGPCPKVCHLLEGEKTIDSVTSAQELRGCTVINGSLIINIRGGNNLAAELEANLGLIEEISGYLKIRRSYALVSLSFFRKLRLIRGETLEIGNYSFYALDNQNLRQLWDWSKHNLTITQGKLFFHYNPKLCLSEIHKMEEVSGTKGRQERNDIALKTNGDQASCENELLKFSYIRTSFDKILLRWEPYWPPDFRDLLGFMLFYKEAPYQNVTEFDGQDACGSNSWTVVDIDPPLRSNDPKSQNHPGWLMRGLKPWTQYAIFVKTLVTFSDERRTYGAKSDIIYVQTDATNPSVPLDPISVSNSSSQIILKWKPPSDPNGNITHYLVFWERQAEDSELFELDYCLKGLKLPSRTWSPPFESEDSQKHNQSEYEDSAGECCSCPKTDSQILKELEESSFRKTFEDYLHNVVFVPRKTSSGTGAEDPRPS
Chain of Insulin receptor (Homo sapiens) (P06213 763-1382 limits assumed): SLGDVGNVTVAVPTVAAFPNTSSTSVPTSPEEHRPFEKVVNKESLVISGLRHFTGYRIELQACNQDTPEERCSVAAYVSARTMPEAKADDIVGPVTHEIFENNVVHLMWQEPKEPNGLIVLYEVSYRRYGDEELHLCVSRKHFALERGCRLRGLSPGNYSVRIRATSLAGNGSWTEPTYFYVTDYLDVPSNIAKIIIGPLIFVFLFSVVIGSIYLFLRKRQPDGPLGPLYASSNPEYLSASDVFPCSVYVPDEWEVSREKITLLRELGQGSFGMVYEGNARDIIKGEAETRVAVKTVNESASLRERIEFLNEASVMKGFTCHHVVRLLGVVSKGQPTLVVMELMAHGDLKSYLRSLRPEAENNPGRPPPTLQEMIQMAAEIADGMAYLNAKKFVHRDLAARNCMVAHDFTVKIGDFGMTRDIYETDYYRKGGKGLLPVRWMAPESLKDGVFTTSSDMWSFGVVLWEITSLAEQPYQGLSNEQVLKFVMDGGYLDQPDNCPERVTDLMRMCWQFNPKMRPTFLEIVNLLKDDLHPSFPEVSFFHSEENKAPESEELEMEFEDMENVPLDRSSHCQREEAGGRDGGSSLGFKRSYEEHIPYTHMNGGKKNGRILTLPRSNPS
Chain of Tyrosine-protein kinase Fyn (Homo sapiens) (P06241 2-537 limits assumed): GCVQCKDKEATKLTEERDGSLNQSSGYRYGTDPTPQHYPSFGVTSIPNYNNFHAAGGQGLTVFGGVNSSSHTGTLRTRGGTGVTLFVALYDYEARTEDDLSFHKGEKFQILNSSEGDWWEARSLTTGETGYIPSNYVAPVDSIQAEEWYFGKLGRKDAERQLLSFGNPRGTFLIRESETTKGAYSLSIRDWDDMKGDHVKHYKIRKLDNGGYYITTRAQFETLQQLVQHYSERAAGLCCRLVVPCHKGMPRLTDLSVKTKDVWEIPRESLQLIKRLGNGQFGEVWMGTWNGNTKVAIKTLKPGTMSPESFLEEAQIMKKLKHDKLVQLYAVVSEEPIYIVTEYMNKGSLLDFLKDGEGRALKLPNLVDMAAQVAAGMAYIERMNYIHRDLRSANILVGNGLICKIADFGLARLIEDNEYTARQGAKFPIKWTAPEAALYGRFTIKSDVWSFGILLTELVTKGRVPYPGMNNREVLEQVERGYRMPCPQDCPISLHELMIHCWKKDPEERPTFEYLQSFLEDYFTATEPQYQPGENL

Regarding `COC(=O)c1sc(-n2cnc3cc(OC)c(OC)cc32)cc1OCc1ccccc1C(F)(F)F`, the inhibition in [1] is 56.3%; in assay [2], 9.79%; in [3], 28.1%; in assay [4] it was 0.42%; in assay [5] it was 0.25%; in assay [6], 5.09%. The inhibition was 5.96% in assay [7]; 1.78% in assay [8]; -0.14% in [9]; 1.1% in assay [10]; 1.09% in [11]; 3.38% in assay [12]. Besides, the inhibition in assay [13] was -0.23%; in assay [14], 0.91%; in assay [15], 5.28%; in assay [16], 0.11%; in [17], 10.7%; in assay [18], 15.2%. Moreover, the inhibition in [19] turned out to be 49.6%; in assay [20], 2.41%.

`CC(C)COC(=O)c1ccc2c(c1)/C(=C/Nc1ccc(S(N)(=O)=O)cc1)C(=O)N2`: the inhibition stood at 71.6% in assay [1]; 4.68% in assay [2]; 38.5% in assay [3]; 0.52% in [4]; 1.72% in assay [5]; 2.06% in assay [6]. The inhibition in assay [7] is 2.17%; in [8] it was -3.52%; in assay [9] it was 0.22%; in assay [10], 0.34%; in assay [11], 5.29%; in assay [12] it was 0.07%. Also, the inhibition in assay [13] was 12.7%; in [14], -0.31%; in [15], 12.3%; in assay [16], 2.41%; in [17] it was 45.5%; in [18], 40.4%. The inhibition in [19] is 71.5%; in assay [20] it was -0.74%.

For `COc1cc(Nc2nccc(Nc3ccc4c(C)n[nH]c4c3)n2)cc(OC)c1OC`, the inhibition in [1] worked out at 85.4%; in assay [2], 31.2%; in assay [3], 67.7%; in assay [4], 28%; in [5] it was 76.8%; in assay [6], 13.1%. Moreover, the inhibition in [7] came out at 64.7%; in assay [8] it was 1.88%; in [9], 3.74%; in assay [10] it was 2.37%; in assay [11], 7.07%; in assay [12] it was 17.8%. In addition, the inhibition in assay [13] worked out at 66.5%; in assay [14], 35.6%; in assay [15], 72.5%; in assay [16] it was 1.48%; in assay [17], 27.8%; in assay [18], 74.9%. Besides, the inhibition in [19] turned out to be 72.5%; in assay [20], 77.3%.

On to `CCn1c(-c2nonc2N)nc2cnc(Oc3cccc(NC(=O)c4ccc(N(C)C)cc4)c3)cc21`, for which the inhibition in assay [1] was 1.97%; in assay [2], 4.12%; in [3], 4.03%; in [4], -0.26%; in assay [5], 0.33%; in [6], 2.97%. For the same compound, the inhibition in [7] is 3.14%; in assay [8], -0.46%; in [9], 0.53%; in assay [10], 0.98%; in assay [11], 0.86%; in [12] it was 0.78%. Also, the inhibition in assay [13] is 2.7%; in assay [14] it was 0.7%; in assay [15], 0.27%; in assay [16], -0.01%; in assay [17] it was -1.1%; in assay [18], 2.18%. Further, the inhibition in [19] came out at 8.86%; in [20], 0.97%.

As to `CN1CCC(n2cnc(-c3ccc(F)cc3)c2-c2ccnc(Nc3ccccc3)n2)CC1`, the inhibition in assay [1] came out at 8.11%; in assay [2] it was 4.85%; in [3], 11.1%; in assay [4], 1.01%; in assay [5], 1.68%; in assay [6] it was 1.5%. Further, the inhibition was 0.39% in assay [7]; 0.31% in assay [8]; 2.49% in [9]; 0.83% in [10]; 1.68% in assay [11]; 1.51% in [12]. Further, the inhibition was 8.4% in [13]; 0.27% in assay [14]; 0.26% in [15]; -0.54% in [16]; 1.46% in assay [17]; 4.35% in assay [18]. Further, the figures for the inhibition in assay [19] and in [20] were 12.4% and 2.33%, respectively.

`CCc1nn2ncccc2c1-c1ccnc(NC2CC2)n1`: the inhibition in [1] was 5.07%; in [2] it was 5.27%; in assay [3], 5.74%; in [4] it was 1.94%; in assay [5], 2%; in assay [6], 2.33%. In addition, the inhibition in assay [7] stood at 4.74%; in assay [8] it was 2.32%; in assay [9], 1.77%; in [10], 1.28%; in assay [11] it was 1.59%; in [12], 1.35%. Moreover, the inhibition in [13] was 0.58%; in assay [14] it was 0.9%; in assay [15], 1.59%; in assay [16], -2.87%; in assay [17], -0.27%; in assay [18], 3.91%. For the same compound, the figures for the inhibition in [19] and in assay [20] were 5.8% and 3.6%, respectively.
